Polio RdRp inh = poliovirus RNA polymerase inhibition | 0.66% of 150,000 active | poliovirus polymerase elongation, fluorescence polarization; hits give low values | AID 588519 | % elongation, % (compound at 16.7 µg/mL) | P03300; in the data active means % elongation below about 90%
Target sequence (P03300 1749-2209 limits assumed): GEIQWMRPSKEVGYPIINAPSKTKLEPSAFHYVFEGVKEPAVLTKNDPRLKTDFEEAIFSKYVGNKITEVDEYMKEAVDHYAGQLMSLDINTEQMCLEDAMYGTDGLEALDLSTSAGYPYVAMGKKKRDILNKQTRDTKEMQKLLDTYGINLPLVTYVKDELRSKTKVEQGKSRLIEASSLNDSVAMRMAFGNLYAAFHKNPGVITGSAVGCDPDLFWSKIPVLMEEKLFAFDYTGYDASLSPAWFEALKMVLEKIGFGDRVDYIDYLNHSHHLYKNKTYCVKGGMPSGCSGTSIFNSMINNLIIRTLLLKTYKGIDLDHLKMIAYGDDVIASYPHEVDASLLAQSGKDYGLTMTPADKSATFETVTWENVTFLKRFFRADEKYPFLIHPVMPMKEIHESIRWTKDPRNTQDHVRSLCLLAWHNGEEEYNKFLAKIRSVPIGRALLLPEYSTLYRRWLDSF
Mtb MenB inh = Mtb MenB enzyme inhibition; P9WNP5; MenB enzyme assay, absorbance read-out; inhibition, % (no concentration beside the values); 0.43% of 100,000 active; AID 540299; in the data active means inhibition above about 21%, passing the limit was not always enough
Mtb MbtI inh = blocks the Mycobacterium tuberculosis siderophore enzyme MbtI; P9WFX0; purified MbtI enzyme, fluorescence intensity read-out; inhibition, % (no concentration beside the values); 0.89% of 100,000 active; in the data active means inhibition mostly above about 56%, no sharp cut-off; inactive means mostly below about 77%
The depositor's hits bear a star; · = no result given; ! = not confirmed by another sample. Rows were chosen to be rich in hits. Some 1.4% of all compounds tested hit in one or more screens of this group.

SMILES | Polio RdRp inh | Mtb MenB inh | Mtb MbtI inh
N#Cc1ccc(-c2cc(C(F)(F)F)ccc2Cl)o1 | 107.0 | -11.9 | ·
NC(=O)c1c(NC(=O)c2noc3c2CCCC3)sc2c1CCCC2 | 69.0* | · | ·
O=C(CSC1=NS(=O)(=O)c2ccccc2N1)Nc1ccccc1 | 101.0 | -17.2 | -0.3
Cn1c(SCc2ccc(F)cc2)nnc1C1COc2ccccc2O1 (stereo not drawn) | 105.0 | 8.6 | -5.7
COC(=O)CSc1nc(C)cc(N2CCOCC2)n1 | 104.0 | -42.2 | 4.5
COc1ccc(C2=C/C(=C/c3ccc4c(c3)OCO4)C(=O)O2)cc1 | 86.0 | 5.4 | -1.3
O=C(Oc1ccccc1OC(=O)c1ccccc1)c1ccccc1 | 102.0 | -34.3 | 9.8
Cn1c(Cc2ccccc2)n[nH]c1=S | 101.0 | -25.8 | 51.9
Cc1ccc(-c2csc(-c3nnn(-c4ccc(C)c(C)c4)c3N)n2)cc1 | 27.0* | 8.5 | 19.2
CCOC(=O)c1c(-c2cccs2)csc1NC(=O)CN1CCC(C)CC1 | 99.0 | -31.3 | -14.7
COc1cc(-c2nnc(-c3ccc(N4CCOCC4)cc3)o2)cc(OC)c1OC | 101.0 | -6.0 | 89.8
CC(CO)(CO)NC(=S)Nc1ccc(F)c(Cl)c1 | 107.0 | 0.4 | 55.4*
Cc1sc2ncnc(NCC(C)(C)N3CCOCC3)c2c1C | 103.0 | -9.0 | -7.5
CCOCCC(=O)Nc1cc(C)ccn1 | 103.0 | -17.8 | -3.5
O=C1NC(=O)C(=Cc2ccc(N3CCCC3)o2)C(=O)N1 | 126.0 | -141.6 | 16.9
c1ccc(C2=Nn3c(nnc3C3COc4ccccc4O3)SC2)cc1 (stereo not drawn) | 94.0 | 13.3 | -39.0
Oc1c(C(c2ccc(C(F)(F)F)cc2)N2CCOCC2)ccc2cccnc12 (stereo not drawn) | 111.0 | -79.6 | 63.9*
CN1CCCN(Cn2nc3ccccn3c2=S)CC1 | 15.0* | -8.1 | 47.8
Cc1ccc(S(=O)(=O)NC(Cc2ccccc2)C(=O)NN)cc1 (stereo not drawn) | 99.0 | -5.4 | -5.3
COC(=O)c1c(NC(=O)/C(C#N)=C/c2ccco2)sc(C)c1C | 95.0 | -12.1 | 82.3*
COC(=O)c1c(-c2cccs2)csc1NC(=O)c1ccc(C(C)C)cc1 | 67.0* | · | ·
O=C(Oc1ccccc1C(=S)N1CCOCC1)c1ccccc1 | 104.0 | -37.9 | 27.4
O=C1NC(=O)N(c2ccccc2)C(=O)/C1=C/C=C/c1ccco1 | 101.0 | -179.7 | 87.8*
CCCC(C)C(=O)Nc1ccc(OC)cc1 (stereo not drawn) | 100.0 | -13.9 | -12.4
CO[C@@H]1[C@@H](OC(N)=O)[C@@H](O)[C@H](Oc2ccc3c(O)c(NC(=O)c4ccc(O)c(CC=C(C)C)c4)c(=O)oc3c2C)OC1(C)C | 99.0 | 2.1 | 4.2
SMILES | Polio RdRp inh | Mtb MenB inh | Mtb MbtI inh
Cc1cc(CNC(=O)CSc2nnc3ccccn23)cc(C)c1O | 99.0 | 8.0 | 7.8
CN(C)S(=O)(=O)c1ccc(=S)[nH]c1 | 96.0 | -52.6 | 94.8*
CC1CCN(C(=O)COC(=O)/C=C/c2cccs2)CC1 | 99.0 | · | 0.8
O=C(COc1ccc(-c2nc3ccccc3s2)cc1)N1CCOCC1 | 103.0 | -4.1 | 101.8
CNc1nc(-c2ccccc2)[n+](-c2ccccc2)s1 | 102.0 | · | 100.1*
Oc1cc(Cl)c(Cl)cc1O | 92.0 | -60.9 | 102.1*
CCN(CC)Cn1c(=S)sc2ccccc21 | 100.0 | -13.1 | 86.7*
COc1ccccc1Cn1cnc2ccccc21 | 105.0 | -3.9 | 7.6
S=c1[nH]nc(-c2ccc(Cl)cc2)n1C1CCCCC1 | 102.0 | -13.9 | 9.1
COc1ccc(CC(=O)Nc2c(-c3ccc(F)cc3)nc3ccccn23)cc1 | 97.0 | -12.3 | 107.6
O=c1cc(CNC2CCCCC2)c2ccccc2[nH]1 | 99.0 | 30.2* | 71.8
NCCS | 102.0 | -0.1 | 51.4*
COC(=O)c1c(NC(=O)Cc2cccs2)sc2c1CCCC2 | 103.0 | 39.3* | 12.3
O=C(CC1OCCN(Cc2ccccc2)C1=O)Nc1ccc(Br)cc1Br (stereo not drawn) | 104.0 | -21.9 | -1.2
c1ccc(OCc2nn3c(-c4ccccc4)nnc3s2)cc1 | 96.0 | -45.1 | 86.3*
COc1ccccc1NC(=O)Cc1nc(CSc2nc(C)cs2)cs1 | · | 0.8 | 13.8
COc1cc(CC(=O)Nc2cc(Cl)ccc2Sc2nncn2C)cc(OC)c1OC | 103.0 | -25.0 | 13.7
C=CCN1C(=O)/C(=C\c2ccc(O)c(OC)c2)C(=O)NC1=S | 102.0 | -71.9 | 35.0
COc1ccc(C2=C(C)C(=O)N(Cc3ccc(C(=O)Nc4cccc(F)c4)cc3)S2(=O)=O)cc1 | 108.0 | · | ·
Cc1ccc(N(CC(=O)Nc2ccccc2C(=O)NCc2ccco2)S(C)(=O)=O)cc1Cl | 21.0* | -13.5 | 1.2
CCC(N)C(=O)c1ccc(Cl)cc1 (stereo not drawn) | 101.0 | 32.3* | 3.2
COCCNC(=O)c1ccc(C(=O)NCCOC)cc1 | 98.0 | -5.1 | -3.1
Cc1ccc(CC(=O)OCC(=O)Nc2c(C#N)c(C)c(C)n2Cc2ccco2)cc1C | 105.0 | -12.5 | -14.1
CCOc1ccc(C=C2C(=O)OC(c3ccccc3)OC2=O)cc1 (stereo not drawn) | 101.0 | -0.2 | 5.6
COc1ccc(C(OCC(O)CN2CCC(C(N)=O)CC2)c2ccc(OC)cc2)cc1 (stereo not drawn) | 104.0 | -26.3 | 4.9
SMILES | Polio RdRp inh | Mtb MenB inh | Mtb MbtI inh
Cc1[nH]n(-c2nc3ccccc3s2)c(=O)c1C | 105.0 | -9.9 | 99.2
C=CCSc1nnc(NC(=O)Cc2coc3ccc(OC)cc23)s1 | 101.0 | -12.1 | -13.0
CN(C)c1ccc(NC(=O)c2ccccn2)cc1 | 99.0 | -31.6 | 11.1
CNC(=O)COC(=O)c1ccc(Cl)c(Cl)c1 | 104.0 | · | -0.2
COc1ccc(CN(C)/C(C)=C/C(=O)C(F)(F)F)c(OC)c1OC | 102.0 | -8.4 | 18.7
CCC(C)NC(=O)c1nc2c(nnn2Cc2ccccc2Cl)c(=O)[nH]1 (stereo not drawn) | 104.0 | -12.2 | -1.2
S=c1nc2c(n[nH]1)c1ccccc1n2Cc1ccccc1 | 73.0* | -32.2 | ·
Cc1nn(CCC#N)c2c1P(=S)(N1CCCCC1)OC(c1ccccc1)=N2 (stereo not drawn) | 90.0* | -57.1 | 51.3
CCCCOC(=O)Sc1nc2ccccc2o1 | 97.0 | -62.4 | 91.2*
COc1ccccc1CNC1CCCCC1C (stereo not drawn) | 98.0 | -18.1 | 0.9
CCOc1ccc(NC(=S)NCCCn2ccnc2)cc1 | 101.0 | -2.1 | 11.1
COc1ccc(N2C(=O)C=CC2=O)cc1OC | 100.0 | · | 94.2*
N#CC1=C(N)N2C(=C(C#N)C1c1cccnc1)Sc1ccccc12 (stereo not drawn) | 72.0 | -33.7 | 5.2
NC(=O)Cn1cnc2sc3c(c2c1=O)CCC3 | 90.0* | -24.3 | ·
N#CC(C(=O)COc1ccccc1)c1nc2ccccc2[nH]1 (stereo not drawn) | 101.0 | · | -11.9
COC(=O)C1=C(C)NC(C)=C(C(=O)OC)C1c1ccccc1[N+](=O)[O-] | 101.0 | -4.0 | 79.2*!
CCC(C)NC(=O)c1nc(-c2ccccc2)n(-c2ccccc2)n1 (stereo not drawn) | · | 8.1 | 6.1
CCCN(CC1CC1)C(=O)c1cc(=O)c2ccccc2o1 | 104.0 | · | -0.2
Nn1c(-c2ccccc2)cn2c(cc3sccc32)c1=S | 103.0 | -41.1 | 18.9

High-throughput results (PubChem)
